Measured values as given in PubChem BioAssay AID588651 (The Scripps Research Institute Molecular Screening Center, 2011).
Calls of active or inactive are those of the source. No stated cut-off is given here; in the data, active means inhibition above about 65%; inactive means the rest.

These molecules were tested on Antitargets (assay: Fam108b inhibitors and proteome off-target selectivity – biochemical, gel-based ABPP, recombinant soluble Fam108b, HTS hits, complex proteome, late-stage follow-up (AID 588651;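 further: Fam108b spiked into mouse brain membrane proteome; tested at 20 µM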)). Conditions: FP-rhodamine labeling in proteome.
For `COc1cccc2c1C(=O)c1c(O)c3c(c(O)c1C2=O)C[C@@](O)(C(=O)CO)C[C@@H]3O[C@H]1C[C@H](N)[C@H](O)[C@H](C)O1`, the outcome was “inactive”. `COc1ccc(/C=C2\SC(=S)N(CC(=O)OCC(=O)Nc3cc(Cl)cc(Cl)c3)C2=O)cc1` was tested, and the outcome was “inactive”. In the case of `CCCCCCCCCCCCCCCC[n+]1ccc(C=NO)cc1`, the outcome is reported as “inactive”. In the case of `Nc1cc2nsnc2cc1Br`, the outcome is reported as “inactive”. With `Cn1c(O)c(C=NNC(=O)c2cc3ccccc3cc2O)c2ccccc21` the outcome was “inactive”. `CCOC(=O)c1sc(NC(=O)Nc2ccc(Cl)cc2)cc1C` was tested, and the outcome was “inactive”. With `CC1CCCCN1S(=O)(=O)c1ccc(C(=O)Nc2ccccc2-c2nc3ccccc3[nH]2)cc1` (centres undefined) the outcome was “inactive”. In the case of `COc1ccc(-c2csc3nc(-c4ccccc4OC)oc(=O)c23)cc1`, the outcome is reported as “inactive”. In the case of `O=c1ccc2cc3c([nH]c4ccc(Br)cc43)oc-2c1O`, the outcome is reported as “inactive”. In the case of `CCc1cc(C(Cc2ccc3ccccc3n2)=NO)c(O)cc1O`, the outcome is reported as “active”. With `COc1ccc2ccccc2c1C(O)c1nccn1C` (centres undefined) the outcome was “inactive”. In the case of `O=C(Nc1ccc(-c2csc(Nc3cccc(C(F)(F)F)c3)n2)cc1)c1cccc(C(F)(F)F)c1`, the outcome is reported as “inactive”. With `Cc1[nH]c2c(C)cccc2c1CCNC(=O)c1ccc2c(c1[N+](=O)[O-])C(=O)c1ccccc1C2=O` the outcome was “inactive”. In the case of `CSC[C@@H]1NC(=S)N(c2ccc(C)cc2)C1=O`, the outcome is reported as “inactive”. With `Cc1ccnc(N=Cc2nc(-c3ccccc3Br)oc2O)c1` the outcome was “inactive”. For `COc1cc2c(cc1NC(=S)Nc1cccc(C(F)(F)F)c1)oc1ccccc12`, the outcome was “inactive”. With `O=C(Nc1ccc(F)cc1)Nc1ccc(N2CCCC2)c(S(=O)(=O)Nc2ccccc2Cl)c1` the outcome was “active”. With `Cc1ccc(-c2csc3nc(C(C)C)oc(=O)c23)c(C)c1` the outcome was “inactive”. For `Nc1cc(C(=O)O)c(N)c2c1C(=O)c1ccccc1C2=O`, the outcome was “inactive”. For `O=[N+]([O-])c1ccc(NN=Cc2c[nH]c3ccccc23)c(S(=O)(=O)Nc2ccc(Cl)cc2)c1`, the outcome was “inactive”. With `COc1cc2c(cc1NC(=O)Nc1ccccc1)oc1ccccc12` the outcome was “inactive”. `O=C(NN=Cc1ccc(O)cc1)c1cccc(NN=Cc2ccc(O)cc2)c1` was tested, and the outcome was “active”. `CCN(CC)S(=O)(=O)c1cc(NC(=O)COC(=O)c2sc3ccccc3c2Cl)ccc1C` was tested, and the outcome was “inactive”. For `O=C(O)C1Nc2ccc(Br)cc2C2C=CCC12` (centres undefined), the outcome was “inactive”. `Cc1ccc2nc(CSc3nc(C)ccc3C#N)[nH]c2c1` was tested, and the outcome was “inactive”. `O=C(O)CCCNc1cc(N2CCN(C(=O)c3ccco3)CC2)c2noc3c2c1C(=O)c1ccccc1-3` was tested, and the outcome was “inactive”. With `Cc1nc2scc(-c3ccccc3)c2c(=O)o1` the outcome was “inactive”. For `COc1cccc(C=NNc2nc(Nc3ccc([N+](=O)[O-])cc3)nc(N3CCCC3)n2)c1O`, the outcome was “inactive”. For `Oc1ccccc1-c1nc2c3ccccc3c3ccccc3c2[nH]1`, the outcome was “inactive”. For `O=C(NC1CCCCC1)c1sc(=S)n2c1[nH]c(=O)c1ccccc12`, the outcome was “inactive”. In the case of `COc1ccc(/C=C/C(=O)OCC(=O)Nc2cccc(Oc3ccccc3)c2)c(OC)c1`, the outcome is reported as “inactive”. `Cc1cc(Nc2ccc(Cl)cc2)nc(NCc2ccccc2)n1` was tested, and the outcome was “inactive”. `Cc1ccccc1NC1=C/C(=N\S(=O)(=O)c2cccs2)c2ccccc2C1=O` was tested, and the outcome was “inactive”. In the case of `COc1cccc(-n2c(SCc3cc(=O)oc4cc(O)c(O)cc34)nc3ccccc3c2=O)c1`, the outcome is reported as “inactive”.
